Results taken from PubChem BioAssay (NCI).
The panel holds about 83,000 compounds, 20% with a hit somewhere; the sample as a whole holds those more often.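 Results are percent growth after 48 hours of single-concentration exposure. 100 means growth as in untreated cells, lower positive values show inhibition; negative values down to -100 show cell death.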 Unmarked numbers belong to inactive results. Active and inactive are the calls of the source. The calls were made as follows: active = growth percent below 10; inactive = the rest.

What was measured:
Experiment in all cases: NCI-60 one-dose screen, 48 h (100 = growth as untreated, 0 = no growth, -100 = all killed)
Conditions in all cases: 10 µM unless noted
NCI-H23 lung = tested on: NCI-H23 lung
NCI-H226 lung = tested on: NCI-H226 lung
NCI-H322M lung = tested on: NCI-H322M lung
HOP-62 NSCLC = tested on: HOP-62 NSCLC
NCI-H460 lung = tested on: NCI-H460 lung
HOP-92 NSCLC = tested on: HOP-92 NSCLC
NCI-H522 lung = tested on: NCI-H522 lung
A549/ATCC NSCLC = tested on: A549/ATCC NSCLC
786-0 renal = tested on: 786-0 renal
COLO 205 colon = tested on: COLO 205 colon

Row | Structure (SMILES) | growth (NCI-H23 lung) | growth (NCI-H226 lung) | growth (NCI-H322M lung) | growth (HOP-62 NSCLC) | growth (NCI-H460 lung) | growth (HOP-92 NSCLC) | growth (NCI-H522 lung) | growth (A549/ATCC NSCLC) | growth (786-0 renal) | growth (COLO 205 colon)
1 | N#CCc1cccc2ccccc12 | 109% | 100% | 106% | 109% | 108% | 87.2% | 91.6% | 103% | 109% | 115%
2 | Cc1ccccc1NC(=O)Cc1csc2[n+]1C(=O)/C(=C/c1ccc([N+](=O)[O-])cc1)S2 | 93.1% | 91.1% | 103% | 86.7% | 104% | 79.5% | 86.3% | 99.8% | 93.5% | 105%
3 | Oc1c(C(Nc2ccccc2)c2ccccc2)ccc2cccnc12 (stereo unspecified) | 51% | 33.2% | 46.4% | 24.1% | 20.7% | 19.9% | 4.85% (active) | 37.3% | 39.3% | 16.8%
4 | O=[N+]([O-])c1ccc(C(Br)c2ccc([N+](=O)[O-])cc2)cc1 | 79.5% | 99.6% | 114% | 105% | 102% | 86.1% | -40.3% (active) | 100% | 108% | 88.3%
5 | Cc1ccccc1N=C(N)Nc1ccccc1C (tested in a mixture with another compound) | 94.8% | 97.1% | 99.4% | 84.7% | 76.1% | 76.5% | 4.48% (active) | 74.4% | 73.9% | 85.5%
6 | CN1CSC(=S)N(Cc2ccccc2)C1 | 83.9% | 104% | 102% | 108% | 108% | 69.4% | -25.6% (active) | 107% | 100% | 113%
7 | Cc1ccc2c(c1)sc(-c1ccc(N(C)C)cc1)[n+]2C | 12.2% | 17.8% | 12.7% | 1.81% (active) | -25.7% (active) | -38.6% (active) | 8.21% (active) | 26.6% | 7.31% (active) | -83% (active)
8 | COC(=O)c1cc([N+](=O)[O-])cc([N+](=O)[O-])c1Cl | 98.3% | 102% | 106% | 102% | 102% | 99.7% | -74% (active) | 101% | 102% | -64.1% (active)
9 | O=Nc1ccc2ccccc2c1O | 56.6% | 102% | 103% | 95.2% | 97.5% | 90.1% | 74.7% | 87.1% | 98% | 75.1%
10 | CCCOC(=O)c1nc(N(CC2CCCCC2)C(=O)NC)sc1/N=C/c1ccccc1 | 31.1% | 56.8% | 57.9% | 25.5% | 2.34% (active) | 15.5% | -18.4% (active) | 13.6% | 9.27% (active) | 18.6%
11 | O=C1c2ccccc2Cc2cccc(Cl)c21 | 95.5% | 94.6% | 85.4% | 98.8% | 117% | 110% | 85.8% | 91.7% | 89.1% | 
12 | COc1cc(/C=C/C(=O)CC(=O)/C=C/c2ccc(O)c(OC)c2)ccc1O | 21.1% | 88.1% | 78.3% | 40.9% | 47.4% | 71.9% | -22.5% (active) | 63.8% | 16.7% | 86.3%
13 | CC1CC(C)(C)OB(OC(C)CC(C)(C)OB2OC(C)CC(C)(C)O2)O1 (stereo unspecified) | 93% | 107% | 102% | 91.6% | 111% | 101% | 81.6% | 93.8% | 98.4% | 93.8%
14 | [Cl-].[Rh+3].c1ccc(-c2ccnc3c2ccc2c(-c4ccccc4)ccnc23)cc1.c1ccc(-c2ccnc3c2ccc2c(-c4ccccc4)ccnc23)cc1.c1ccc(-c2ccnc3c2ccc2c(-c4ccccc4)ccnc23)cc1 | 86.6% | 107% | 105% | 92% | 92.4% | 80.9% | 42.1% | -0.367% (active) | 84.8% | 64.6%
15 | CCc1oc2ccccc2c1C(=O)c1cc(Br)c(O)c(Br)c1 | 52.9% | 84% | 118% | 81.8% | 86.9% | 0.0238% (active) | 30.8% | 66.5% | 68.2% | 
16 | N#CC1c2ccccc2C=CN1C(=O)CCCl (stereo unspecified) | 94.2% | 94.1% | 93.8% | 99.8% | 106% | 60.7% | -71.6% (active) | 96.2% | 82% | 
17 | O=C(OC12CC3CC(CC(C3)C1)C2)c1ccc(NCc2cc(O)ccc2O)cc1 | -21.9% (active) | -63.6% (active) | 47.6% | -55.7% (active) | 3.32% (active) | -36.9% (active) | -74.7% (active) | -21.9% (active) | -90% (active) | -71.2% (active)
18 | CCCC[n+]1c(/C=C\c2c(OC)cc(OC)cc2OC)ccc2ccccc21 | -4.06% (active) | 9.84% (active) | 4.8% (active) | 13.8% | -43.2% (active) | -20% (active) | -73.4% (active) | -22.9% (active) | 21.5% | -53.3% (active)
19 | COC(=O)c1ccc(=O)c2nc3/c(=C/O)c(O)cc(=O)c3[nH]c12 | 15.1% | 34.9% | 29.1% | -9.51% (active) | 19.9% | -1.12% (active) | 6.78% (active) | 27.7% | 11.8% | 51%
20 | C[n+]1ccccc1C[n+]1ccccc1 | 106% | 108% | 128% | 100% | 115% | 101% | 111% | 107% | 108% | 114%
21 | COC(=O)[C@]1(C)CCC[C@]2(C)c3ccc(C(C)C)cc3C(=O)[C@@H](Br)[C@@H]12 | 90.3% | 81.7% | 118% | 94.3% | 106% | 82.6% | 80.8% | 90.1% | 94.8% | 106%
22 | CCCCOS(=O)(=O)c1ccccc1 | 104% | 97.9% | 98% | 96.9% | 115% | 122% | 111% | 116% | 101% | 134%
23 | CN=C(N)N/N=C(\C)c1ccc2c(c1)Cc1ccccc1-2 | 10.7% | -39.1% (active) | -85% (active) | -73.3% (active) | -97.9% (active) | -8.45% (active) | 12.2% | -66.4% (active) | -77.9% (active) | -100% (active)
24 | Cc1cc(C(=O)c2ccc(Cl)cc2)ccc1O | 102% | 90.1% | 103% | 85.7% | 106% | 104% | 72.5% | 91.8% | 79.7% | 122%
25 | N#CC(I)CS(=O)(=O)c1ccccc1 (stereo unspecified) | 101% | 105% | 124% | 98.6% | 114% | 94.5% | -80.6% (active) | 93.3% | 107% | -27.5% (active)
26 | O=C1C=CC(=O)N1c1cc(Cl)c(Cl)cc1Cl | 100% | 100% | 90.6% | 100% | 107% | 107% | 84.4% | 103% | 96% | 
27 | NC(=S)N/N=C\c1nccc2c(N)cccc12 | 15.6% | -5.48% (active) | 4.54% (active) | -7.04% (active) | 3.27% (active) | 19.8% | 6.31% (active) | 12.4% | 14.2% | 16.2%
28 | COC(=O)Nc1nc2ccc(C3(c4ccc(F)cc4)OCCO3)cc2[nH]1 | 47.4% | 63.9% | 51.7% | 35.8% | 10.4% | 41.1% | -37.2% (active) | 21.7% | 51% | 0.171% (active)
29 | Cc1cc2cccnc2c2ncccc12 | 18.7% | -2.12% (active) | 40.4% | 12% | 0.789% (active) | 44.6% | 22.1% | 12.3% | 18.9% | 9.8% (active)
